Assay results published in PubChem BioAssay (NCATS).
Results filed as inconclusive are left out. A call without a number means that no potency is given here. Values without a mark were called inactive. Activity calls are given as the source filed them. Calls come from the whole dose curve; as a rule, active = well fitted curve in the direction sought with a large enough effect; inconclusive = small, poorly fitted or top-dose-only effect, or another doubt; inactive = no such curve, though single readings can be large; an effect the other way counts as inactive or inconclusive.

Tests used:
[1] = target: Calcium and integrin-binding protein 1 (Homo sapiens) (UniProt Q99828); assay: Primary qHTS for Identification of Calcium Integrin Binding Protein 1 (CIB1) Competitor (AID 1508620);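 note: GST tagged CIB1 binding a fluorescein labelled alphaIIb integrin peptide tracer; top concentration of the series differs between compounds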
Outline: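 Fluorescence polarization competition: GST-tagged CIB1 (1 uM final) preincubated with compound 15 min at room temperature, then FITC-labelled alphaIIb peptide (100 nM final) added. After 15 min at room temperature, polarization read at Ex 480/Em 540.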

[2] = Primary qHTS for inhibitors of nuclear receptor binding SET domain protein 2 (NSD2) in an RCH-ACV wild type WT cells (2C) (AID 1645877); note: nearly all actives have a fitted effect of over 70% in size; note: potency is the fitted concentration of half-maximal effect
[3] = Primary qHTS for inhibitors of nuclear receptor binding SET domain protein 2 (NSD2) in an isogenic RCH-ACV NSD2 p.E1099K mutant (9B) (AID 1645876); note: nearly all actives have a fitted effect of over 70% in size
[4] = target: Rap guanine nucleotide exchange factor 3 (Homo sapiens) (UniProt O95398); assay: Confirmatory qHTS for antagonist of cAMP-regulated guanine nucleotide exchange factor 3 (EPAC1) (AID 1645880); details: EPAC1 Rap1B-BODIPY-GDP exchange, fluorescence; note: potency is the fitted concentration of half-maximal effect; nearly all actives have a fitted effect of over 55% in size
Outline: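 Nucleotide exchange uses 100 nM EPAC1, 250 nM RAP1B-BODIPY-GDP and 50 uM GDP, with compounds in a concentration-titration series. After 5 min at room temperature, fluorescence (480 nm ex/540 nm em) is read every 5 min for 30 min. Data are normalized to control ATA and DMSO.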

[5] = target: Rap guanine nucleotide exchange factor 3 (Homo sapiens) (UniProt O95398); assay: Confirmatory qHTS for agonist of cAMP-regulated guanine nucleotide exchange factor 3 (EPAC1) (AID 1645881);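 note: EPAC1 catalysed release of BODIPY-GDP from Rap1B seen as fluorescence loss; nearly all actives have a fitted effect of over 75% in size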

Rap guanine nucleotide exchange factor 3 (Homo sapiens), sequence (O95398 whole entry, looked up): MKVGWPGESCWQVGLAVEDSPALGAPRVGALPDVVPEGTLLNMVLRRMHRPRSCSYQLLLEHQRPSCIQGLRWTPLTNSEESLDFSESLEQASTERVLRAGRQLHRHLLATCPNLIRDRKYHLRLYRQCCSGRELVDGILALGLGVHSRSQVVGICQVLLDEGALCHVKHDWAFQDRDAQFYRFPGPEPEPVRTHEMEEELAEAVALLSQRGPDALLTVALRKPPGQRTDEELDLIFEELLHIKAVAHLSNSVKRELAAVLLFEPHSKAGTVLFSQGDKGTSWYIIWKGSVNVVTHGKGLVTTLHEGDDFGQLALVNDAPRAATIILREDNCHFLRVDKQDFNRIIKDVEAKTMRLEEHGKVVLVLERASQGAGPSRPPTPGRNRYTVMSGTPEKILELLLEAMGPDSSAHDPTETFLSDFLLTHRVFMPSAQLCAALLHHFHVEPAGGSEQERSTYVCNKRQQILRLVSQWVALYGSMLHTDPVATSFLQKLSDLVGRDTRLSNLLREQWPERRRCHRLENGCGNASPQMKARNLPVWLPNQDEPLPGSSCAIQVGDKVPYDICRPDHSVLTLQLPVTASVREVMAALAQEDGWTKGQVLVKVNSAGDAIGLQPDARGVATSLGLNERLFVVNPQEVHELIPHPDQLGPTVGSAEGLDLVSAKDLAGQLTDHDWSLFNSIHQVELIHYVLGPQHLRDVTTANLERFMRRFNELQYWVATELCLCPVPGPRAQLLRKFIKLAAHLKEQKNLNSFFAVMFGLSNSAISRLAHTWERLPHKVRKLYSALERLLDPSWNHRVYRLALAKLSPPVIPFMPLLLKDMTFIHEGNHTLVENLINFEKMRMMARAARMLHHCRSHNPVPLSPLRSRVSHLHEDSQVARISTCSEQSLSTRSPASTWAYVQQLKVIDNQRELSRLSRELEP
Calcium and integrin-binding protein 1 (Homo sapiens), sequence (Q99828 whole entry, looked up): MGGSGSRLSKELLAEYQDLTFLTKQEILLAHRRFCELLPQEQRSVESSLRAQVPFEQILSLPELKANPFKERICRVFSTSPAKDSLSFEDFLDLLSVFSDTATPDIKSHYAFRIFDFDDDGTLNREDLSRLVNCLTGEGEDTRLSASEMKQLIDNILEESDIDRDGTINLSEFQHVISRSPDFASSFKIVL

Structure (SMILES): C=C(CO)C(=O)O[C@H]1C[C@@]23O[C@@H]2CC/C(=C/[C@H]2OC(=O)C(=C)[C@H]12)CO[C@H]3O
- Potency [1]: inactive
- Potency [2]: 8.98 µM (active)

Structure (SMILES): COc1ccc(CCC(=O)c2c(O)cc(O[C@@H]3O[C@H](CO)[C@@H](O)[C@H](O)[C@H]3O[C@@H]3O[C@@H](C)[C@H](O)[C@@H](O)[C@H]3O)cc2O)cc1O
- Potency [3]: inactive
- Potency [2]: inactive

Structure (SMILES): CC1=C[C@H]2[C@@H](CC1=O)[C@H](C)C[C@H](O)[C@H]2C(C)C
- Potency [1]: inactive
- Potency [2]: inactive

Structure (SMILES): C/C=C(/C)C(=O)OC1C(OC(C)=O)C23C(O)OC4(CCC5C6(C)CCC(OC7OC(C(=O)O)C(O)C(OC8OC(CO)C(O)C(O)C8OC8OC(C)C(O)C(O)C8OC8OCC(O)C(O)C8O)C7OC7OC(CO)C(O)C(O)C7O)C(C)(C)C6CCC5(C)C4(C)CC2OC(C)=O)C3CC1(C)C (stereo unspecified)
- activity change, negative = inhibition [1]: 3.17% [at 12.4 µM]
- activity change, negative = viability loss [3]: 4.87% [at 9.23 µM]
- activity change, negative = cell killing [2]: 3.76% [at 9.23 µM]

Structure (SMILES): CCCCCOC(=O)Nc1nc(=O)n(C2O[C@H](C)[C@@H](O)[C@H]2O)cc1F (stereo partly specified)
- Potency [1]: inactive
- Potency [3]: inactive
- Potency [2]: inactive

Structure (SMILES): COc1cc(/C=C/c2ccccc2)c(C(=O)O)c(O)c1CC=C(C)C
- Potency [3]: inactive
- Potency [2]: inactive

Structure (SMILES): COc1ccc(S(=O)(=O)Nc2nc(-c3cccc([N+](=O)[O-])c3)cs2)cc1OC
- Potency [3]: inactive
- Potency [2]: inactive

Structure (SMILES): CC1CC2(O)OC(=O)C3=C2C(CCC3)[C@@]12C[C@@H](c1ccoc1)OC2=O (stereo partly specified)
- Potency [3]: inactive
- Potency [2]: inactive

Structure (SMILES): COC(=O)/C=C/c1ccc(O[C@@H]2O[C@H](CO)[C@@H](O)[C@H](O)[C@H]2O)cc1
- Potency [1]: inactive
- Potency [2]: 8.01 µM (active)

Structure (SMILES): CCOc1ccc(-c2cc(NC(=O)c3c(F)cccc3F)c(C(=O)O)s2)cc1
- Potency [4]: 9.53 µM (active)
- outcome [5]: inactive

Structure (SMILES): C/C=C1/CC2C(=O)Nc3cc(O)c(OC)cc3C(=O)N2C1 (stereo unspecified)
- Potency [1]: inactive
- Potency [2]: 10.1 µM (active)

Structure (SMILES): O=C(O)CC1(O)C(=O)Nc2ccccc21 (stereo unspecified)
- Potency [3]: inactive
- Potency [2]: inactive

Structure (SMILES): C/C=C/C=C/C1=C2C(=O)C3(C)C4C(C(=O)CC(O)/C=C/C)=C(O1)C1(C)C2C2(C)OC1(O)C4(C)OC23O (stereo unspecified)
- Potency [1]: inactive
- Potency [2]: 7.96 µM (active)

Structure (SMILES): CCC(=O)OCC(=O)[C@@]1(OC(=O)CC)[C@@H](C)C[C@H]2[C@@H]3CCC4=CC(=O)C=C[C@]4(C)[C@@]3(F)[C@@H](O)C[C@@]21C
- Potency [1]: inactive
- Potency [2]: 0.0073 µM (active)

Structure (SMILES): COc1c(C)c(OCC(O)C(C)(C)O)cc2c1CNC2=O (stereo unspecified)
- Potency [3]: inactive
- Potency [2]: inactive

Structure (SMILES): C=C1C[C@]23C[C@@]1(O)CC[C@H]2[C@@]12C=C[C@H](O)[C@@](C)(C(=O)O1)[C@H]2[C@@H]3C(=O)O
- Potency [1]: inactive
- Potency [3]: inactive
- outcome [5]: inactive

Structure (SMILES): COC(=O)C1C(O)CCC2CN3CCc4c([nH]c5ccccc45)C3CC21 (stereo unspecified)
- Potency [3]: inactive
- Potency [2]: inactive

Structure (SMILES): Cc1c(O)cc2c(c1O)COC1(O)CCCOC21 (stereo unspecified)
- Potency [3]: inactive
- Potency [2]: inactive

Structure (SMILES): C=C1C(O)CC2C(C(=O)O)=COC(OC3OC(CO)C(O)C(O)C3OC(=O)/C=C\c3ccc(O)cc3)C12 (stereo unspecified)
- Potency [1]: inactive
- Potency [3]: inactive
- Potency [2]: inactive

Structure (SMILES): CC1(C)CCC[C@]2(C)C1CC=C(CO)[C@H]2CC/C(=C/CO)CO (stereo partly specified)
- Potency [1]: inactive
- Potency [3]: inactive
- Potency [2]: inactive

Structure (SMILES): C/C=C(\C)C(=O)OC1C2(O)CC3=C4CC(=O)OC(c5ccoc5)C4(C)CCC3C(C)(C2=O)C(C(OC(C)=O)C(=O)OC)C1(C)C (stereo unspecified)
- Potency [1]: inactive
- Potency [2]: 3.83 µM (active)

Structure (SMILES): OC[C@H]1O[C@@H](Oc2cc(O)cc(-c3cc4ccc(O[C@@H]5O[C@H](CO)[C@@H](O)[C@H](O)[C@H]5O)cc4o3)c2)[C@H](O)[C@@H](O)[C@@H]1O
- Potency [1]: inactive
- Potency [2]: inactive

Structure (SMILES): O=C(/C=C/c1ccccc1)OC[C@H]1O[C@@H](OC(=O)c2cc(O)c(O)c(O)c2)[C@H](O)[C@@H](O)[C@@H]1O
- Potency [3]: inactive
- Potency [2]: inactive
